High-throughput results as filed in PubChem BioAssay.
This is a sample that favours compounds with a hit; in the whole collection about 2.8% have one here.
DAGLB inhibitor = diacylglycerol lipase beta (human) inhibition. HEK293T DAGLB membrane lysate, EnzChek fluorogenic substrate. inhibition, % at 5.17 µM. actives 0.059% (n = 340,000). AID 504411; in the data active = inhibition above about 34%;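 also: 0% = enzyme with vehicle and 100% = wells lacking enzyme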
HTRA1 inhibitor = inhibitors of human serine peptidase HTRA1; Q92743; actives 0.5% (n = 340,000); AID 504803; recombinant HTRA1, FP-rhodamine activity-based probe, fluorescence polarization; inhibition, % at 5.96 µM; in the data active = inhibition above about 36%;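 also: 0% = enzyme with DMSO and 100% = wells lacking enzyme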
PAFAH2 FP inh = inhibitors of human PAFAH2; Q99487; recombinant PAFAH2, FP-rhodamine activity probe, fluorescence polarization; inhibition, % at 3.39 µM; actives 0.99% (n = 340,000);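 active = inhibition above the mean over all tested compounds plus 3 SD, cut at about 30% in these data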;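 also: inhibitors block probe labeling of enzyme so polarization drops; 0% = enzyme with DMSO and 100% = wells lacking PAFAH2 protein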
PAFAH1B3 inh = blocks human PAF acetylhydrolase 1B catalytic subunit 3; Q15102; recombinant PAFAH1B3, FP-rhodamine probe, fluorescence polarization; inhibition, % at 3.39 µM; actives 0.28% (n = 340,000);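 active = inhibition above the screen-wide average of all tested compounds plus 3 SD, cut at about 25% in these data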;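 also: 0% = enzyme with DMSO only and 100% = wells lacking PAFAH1B3 protein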
pPAFAH inh = pPAFAH (human) enzyme inhibition; actives 1.5% (n = 330,000); Q13093; inhibition, % at 3.39 µM; recombinant pPAFAH, FP-rhodamine probe fluorescence polarization;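 active = inhibition above the mean inhibition across the screen plus 3 SD, cut at about 25% in these data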;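 also: inhibitors block binding of the rhodamine activity-based probe so polarization drops; 0% = enzyme with DMSO and 100% = wells lacking pPAFAH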
Target sequence (Q13093 whole entry, looked up): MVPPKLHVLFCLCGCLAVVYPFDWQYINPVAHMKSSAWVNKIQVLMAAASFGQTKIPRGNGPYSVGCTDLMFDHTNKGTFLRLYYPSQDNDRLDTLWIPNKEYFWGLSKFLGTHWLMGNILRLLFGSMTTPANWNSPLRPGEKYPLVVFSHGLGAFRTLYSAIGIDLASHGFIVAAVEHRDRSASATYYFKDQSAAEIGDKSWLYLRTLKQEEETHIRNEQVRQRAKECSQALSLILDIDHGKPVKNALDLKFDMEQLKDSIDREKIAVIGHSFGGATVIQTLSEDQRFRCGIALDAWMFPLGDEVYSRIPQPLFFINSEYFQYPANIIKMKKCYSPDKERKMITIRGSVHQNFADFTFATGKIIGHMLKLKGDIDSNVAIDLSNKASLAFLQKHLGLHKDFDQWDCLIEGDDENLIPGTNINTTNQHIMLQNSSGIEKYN
PAFAH1B2 FP inh = PAFAH1B2 (human) inhibition; P68402; recombinant PAFAH1B2, FP-rhodamine activity probe, fluorescence polarization; inhibition, % at 3.39 µM; actives 1.2% (n = 340,000); AID 492953;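 active = inhibition above the mean of all tested compounds plus 3 SD, cut at about 24% in these data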;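 also: 0% = enzyme with DMSO and 100% = wells lacking PAFAH1B2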
Target sequence (P68402 whole entry, looked up): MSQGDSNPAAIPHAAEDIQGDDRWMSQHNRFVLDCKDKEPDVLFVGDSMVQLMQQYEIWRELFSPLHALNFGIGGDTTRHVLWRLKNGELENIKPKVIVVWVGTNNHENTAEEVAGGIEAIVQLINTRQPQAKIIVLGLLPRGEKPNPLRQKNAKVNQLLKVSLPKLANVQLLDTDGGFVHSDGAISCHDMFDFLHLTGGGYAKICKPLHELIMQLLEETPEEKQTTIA
Numbers without * were called inactive; nt = not tested or not shown.

SMILES | DAGLB inhibitor | HTRA1 inhibitor | PAFAH2 FP inh | PAFAH1B3 inh | pPAFAH inh | PAFAH1B2 FP inh
O=C(COC(=O)c1ccc(O)cc1O)NC1CCS(=O)(=O)C1 (stereo not drawn) | 1 | -3 | 9 | 0 | 1 | 0
CCOc1cc(CNCCSc2nnnn2C)cc(Br)c1OCc1ccccc1F | -5 | -12 | 4 | 4 | 25* | 3
Cc1ccc(C=Nc2ccc(N(C)C)cc2)o1 | 9 | 52* | -3 | 10 | 19 | 5
COc1ccc2c(ccn2S(=O)(=O)c2ccccc2)c1 | 0 | -15 | 7 | 6 | -1 | 14
Cc1ccc(-n2c(CCC(=O)O)ccc2-c2cccs2)cc1C | 7 | -2 | 10 | 8 | 29* | 6
CCn1c(N)c(C(=O)NCC2CCCO2)sc1=S (stereo not drawn) | -1 | 7 | -2 | 3 | 5 | 5
Cc1cc(C)n2nc(CC(=O)NNC(=O)COc3ccccc3)nc2n1 | -1 | 8 | 4 | 11 | 1 | 0
C=CCNC(=O)COc1c(C)ccc(C)c1C | 1 | 3 | -3 | 9 | 0 | 5
COc1cccc(CNC(=O)COC(=O)c2ccc(N3CCCC3=O)cc2)c1 | 0 | -2 | nt | nt | nt | nt
Cc1ccc(OCCNS(=O)(=O)c2ccc(Cl)cc2)cc1 | -5 | -9 | 9 | 5 | 3 | 24*
O=C(C[C@@H]1C/C=C\C[C@@H](Cc2ccc(F)cc2)C(=O)OC[C@H]2CCCN2C1=O)N[C@H](CO)Cc1ccccc1 | -1 | 0 | 1 | 7 | -1 | 31*
c1ccc(-c2csc(NC3CCCCC3)n2)cc1 | -3 | 0 | 0 | -4 | 4 | 3
N=c1c[n+](-c2ccc(Cl)cc2)[n-]o1 | -2 | -1 | 9 | -1 | 9 | 31*
NC(=O)c1ncn([C@@H]2O[C@H](CNCc3cc(Cl)ccc3OCc3ccc(Cl)cc3)[C@@H](O)[C@H]2O)n1 | 1 | -4 | 13 | 4 | nt | 28*
O=C(NN=C1CCN(Cc2ccccc2)CC1)c1ccccc1 | 0 | 4 | 6 | 7 | -1 | -2
COc1ccc(NC(=O)CN(C)C(=O)c2ccc3[nH]c4c(c3c2)CC(C)CC4)cc1 (stereo not drawn) | 0 | -7 | 13 | -3 | 1 | 18
CC(=O)NC1(C(F)(F)F)NC(=O)N(c2ccc(F)cc2)C1=O (stereo not drawn) | -1 | 3 | 3 | 0 | 5 | -1
O=C(Nc1cc(S(=O)(=O)Nc2ccc(Cl)cc2)ccc1O)c1ccc(S(=O)(=O)N2CCCCCC2)cc1 | 20 | -29 | -11 | -5 | 30* | -6
COc1ccc(NC(=O)Nc2ccc3c(c2)C(=O)N([C@H](C)CO)C[C@H](C)[C@@H](CN(C)S(=O)(=O)c2cccs2)O3)cc1 | 0 | -1 | -10 | 12 | 13 | 4
COc1ccccc1CNC(=O)COC(=O)c1ccco1 | -4 | 4 | 20 | -7 | 0 | 6
O=C(COC(=O)Cc1ccc(Br)cc1)NC1CCCCC1 | -4 | -8 | 5 | 5 | 30* | 10
COc1ccc(CN(C(C)=O)c2ccccc2C(=O)O)cc1 | 2 | 0 | 0 | 8 | -2 | -1
Cc1ccccc1-c1cc(C(=O)O)n(CC2CC(c3cccnc3)=NO2)n1 (stereo not drawn) | 0 | 3 | -3 | 6 | -3 | 3
O=C(NNC(=O)C1CCN(S(=O)(=O)c2ccc(Cl)cc2)CC1)c1ccc(Cl)cc1 | -1 | 5 | 5 | 8 | -1 | 13
Cc1ccc(CNC(=O)CCn2cc(-c3ccc(F)cc3)nc2-c2ccncc2)cc1 | -4 | -17 | 1 | 1 | 3 | 29*
SMILES | DAGLB inhibitor | HTRA1 inhibitor | PAFAH2 FP inh | PAFAH1B3 inh | pPAFAH inh | PAFAH1B2 FP inh
CCC(C)(C)n1nnnc1C(c1ccncc1)N1CCC(Cc2ccccc2)CC1 (stereo not drawn) | 1 | 0 | -7 | 7 | 26* | 0
O=C(CNS(=O)(=O)c1ccc2ccccc2c1)OCc1csc(-c2ccccc2)n1 | -3 | -17 | -11 | 1 | 16 | 28*
CCCCNC(=O)Oc1ccc(C(=O)N2c3ccccc3NC(=O)C2C)cc1 (stereo not drawn) | 3 | -5 | -11 | 4 | -2 | 34*
CCC(C)c1c(N)n(S(=O)(=O)c2ccc(C)cc2)oc1=O (stereo not drawn) | 0 | -2 | 2 | -2 | nt | 42*
CN(Cc1cccs1)C(=O)CCNS(=O)(=O)c1ccc(Br)cc1 | -3 | 2 | 10 | 14 | 4 | 32*
COc1ccc(S(=O)(=O)Nc2ccccc2OC)cc1N=Nc1c(O)[nH]c(=S)[nH]c1=O | 5 | 5 | 15 | 6 | 26* | 7
O=C(CCS(=O)(=O)c1ccc(Br)cc1)NCCC1=CCCCC1 | 0 | -2 | 0 | 10 | 1 | 26*
CC(=O)Nc1ccc(NC(=O)CSc2nnc3ccc(-c4cccnc4)nn23)cc1 | 2 | 5 | 4 | 5 | 4 | -1
COc1ccc(Nc2oc(COc3ccc(Cl)cc3)nc2C#N)cc1 | 0 | -20 | 8 | 10 | 9 | 16
O=C1NCCOC(=O)[C@H](Cc2ccc(F)cc2)C/C=C\C[C@H]1CC(=O)N(CCO)Cc1ccccc1 | -2 | 5 | 0 | 4 | 7 | 30*
COc1ccc(NS(=O)(=O)c2cccc(NC(=O)CCC(=O)c3cccs3)c2)cc1 | -1 | -3 | -1 | -2 | 33* | -3
O=S1(=O)CCC(=Nc2ccc(Cl)cc2)c2ccsc21 | 0 | 1 | 6 | 10 | 3 | 2
CCOC(=O)c1c(N)sc(-c2ccccc2)c1C | -7 | 17 | 3 | 15 | 34* | -1
c1ccc(-c2cncnc2)cc1 | -5 | 0 | -1 | 19 | -1 | 1
O=C(N/N=C/c1cc([N+](=O)[O-])cc([N+](=O)[O-])c1O)/C(=C\c1cccs1)NC(=O)c1ccccc1 | 21 | 23 | 14 | 12 | 31* | 10
CC(=O)Nc1ccc(C23CC4CC(CC(C4)C2)C3)cc1 | 1 | -25 | 17 | -5 | 4 | 26*
COc1ccccc1/C=C1\SC(=S)N(CCC(=O)Nc2ccc(C(=O)O)c(O)c2)C1=O | 5 | -86 | -1 | 6 | 18 | 8
Cc1ccc(-c2csc3ncnc(Nc4ccc(N5CCOCC5)cc4)c23)cc1 | -1 | 13 | 5 | 1 | 30* | 2
O=C1C=CC(=O)N1c1cccc(-c2ccccc2)c1 | 1 | 16 | -7 | -3 | 27* | -6
O=c1[nH]c(-c2ccco2)nc2sc3c(c12)CCCC3 | -2 | 0 | 3 | -5 | 8 | 5
O=C(Nc1cc([N+](=O)[O-])ccc1O)c1ccc2c(c1)C(=O)N(Cc1ccco1)C2=O | 15 | 4 | 3 | 2 | 30* | 0
CCCCCCCCCCNC(=O)CCn1[nH]c(=O)c2ccccc2c1=O | 4 | -1 | 22 | 8 | 30* | 61*
COc1cc(Cl)c(C)cc1NC(=O)COC(=O)C1CC1C (stereo not drawn) | -10 | 3 | 29 | 4 | 9 | -1
